Calls of active or inactive are those of the source. No rule for the calls is given here.
Potency is read from the fitted curve at half-maximal effect.

This experiment concerns HIV-1 nucleocapsid protein NCp7 (binding to TG oligonucleotide). Kind of experiment: HIV Nucleocapsid (AID 346).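 Also: potency is for inhibitors that block NC binding and lower polarization.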 As to conditions: HIV-1 NC / fluorescein-TGTGTGTG probe, fluorescence polarization. As for the experimental part: NCGC Assay Overview: HIV-1 nucleocapsid protein (HIV-1 NC) is a small (6.5 kDa) basic zinc-finger protein which participates in packaging of viral genomic RNA. The spacing and metal-chelating residues (3 Cys, 1 His) of the Cys-X2-Cys-X4-His-X4-Cys Zn fingers are conserved among all known retroviruses (J. Med. Chem. 1998, 41, 1371-1381). HIV-1 NC was assayed for its binding to the consensus sequence single-stranded 5'-TGTGTGTG. […] High salt was included to increase the stringency of binding and inhibitor screen. Reducing agents and zinc were present to stabilize the nucleocapsid zinc-finger protein.
NCGC Assay Protocol Summary: Buffer. Hepes pH 7.5, 250mM NaCl, 1uM ZnCl2. 0.004% polyethylene glycol 20000. TCEP (100 uM) and 2-Mercaptoethanol (5 mM), added fresh the day of the experiment. Reagents/Controls. 10 nM TG4xF only in columns 3 and 4 as negative control. 10 nM TG4xF/100 nM HIV-1 NC in columns 1, 2, 5-48. Titration of control compound NSC-13778 (from 20 mM, then 1:2) pin-transferred to column 2. Assay Steps. Two uL of reagents were dispensed to 1536-well Kalypsys black plates. The plates were centrifuged for 1 min at 1000 rpm. Compounds and controls (20 nL) were transferred via Kalypsys PinTool. The plates were incubated for 1 hr at room temperature, and then read on ViewLux (Perkin-Elmer). High-throughput CCD imager using fluorescein polarization filter set and 45 seconds exposure time.
Background: In fluorescence polarisation assays a small probe gives low polarisation when free and higher when bound to something large.
With `c1ccc(CN2CCCC3(CCNCC3)C2)cc1`, the Potency is > 20 µM (inactive).

With `CN1CCCC2(CCN(C(=O)c3csnn3)CC2)C1`, the Potency is > 20 µM (inactive).

On to `CC(C)CN1CCC2(CC1)CCN(S(C)(=O)=O)CC2`, for which the Potency was > 20 µM (inactive).

`c1ccc(N2CC[C@@]3(CCCNC3)C2)cc1`: the Potency is > 20 µM (inactive).

On to `COc1ccc(NC(=O)N2CCC3(CC2)CCN(C(=O)Oc2ccccc2)CC3)cc1`, for which the Potency was > 20 µM (inactive).

Regarding `O=C(Nc1cccc(F)c1)N1CCCC2(CCN(C(=O)Oc3ccccc3)CC2)C1`, the Potency is > 20 µM (inactive).

As for `c1cnc(N2CCCC3(CCNCC3)C2)nc1`, the Potency was > 20 µM (inactive).

As to `c1cnc(N2CC[C@@]3(CCCNC3)C2)nc1`, the Potency was > 20 µM (inactive).

Take `c1ccc(N2CC[C@@]3(CCCNC3)C2)nc1`: the Potency was > 20 µM (inactive).

On to `CN1CC[C@@]2(CCCN(C(=O)c3ccncc3)C2)C1`, for which the Potency is > 20 µM (inactive).

Consider `CN1CCCC2(CCN(C(=O)Oc3ccccc3)CC2)C1`, for which the Potency is > 20 µM (inactive).

On to `N#Cc1ccc(CN2CC[C@@]3(CCCN(C(=O)Oc4ccccc4)C3)C2)cc1`, for which the Potency was > 20 µM (inactive).

Regarding `CC(C)CN1CC[C@@]2(CCCN(C(=O)c3ccncc3)C2)C1`, the Potency is > 20 µM (inactive).

Take `O=C(Oc1ccccc1)N1CCC2(CCCN(Cc3ccccc3)C2)CC1`: the Potency was > 20 µM (inactive).

In the case of `O=C(Oc1ccccc1)N1CCC2(CC1)CCN(C(c1ccccc1)c1ccccc1)CC2`, the Potency was > 20 µM (inactive).

As to `COc1ccc(NC(=O)N2CC[C@@]3(CCCN(C(=O)Oc4ccccc4)C3)C2)cc1`, the Potency was > 20 µM (inactive).

With `c1cc(CN2CCC3(CCNCC3)CC2)ccn1`, the Potency was > 20 µM (inactive).

In the case of `COC(=O)N1CCC2(CCN(CC(C)C)CC2)CC1`, the Potency was > 20 µM (inactive).

For `COCC(=O)N1CCC2(CCCN(Cc3ccncc3)C2)CC1`, the Potency is > 20 µM (inactive).

On to `CN1CCC2(CC1)CCN(C(=O)Oc1ccccc1)CC2`, for which the Potency was > 20 µM (inactive).

Turning to `CC(C)CN1CC2(CCN(C(=O)c3ccncc3)CC2)C1`, the Potency was > 20 µM (inactive).

In the case of `c1cc(CN2CC3(CCNCC3)C2)ccn1`, the Potency is > 20 µM (inactive).

For the compound `CC(C)CN1CCCC2(CCN(C(=O)Oc3ccccc3)CC2)C1`, the Potency is > 20 µM (inactive).

`O=C(c1ccncc1)N1CCC2(CC1)CN(Cc1ccccc1)C2`: the Potency is > 20 µM (inactive).

As for `CC(C)CN1CC2(CCN(C(=O)Oc3ccccc3)CC2)C1`, the Potency is > 20 µM (inactive).

With `c1cnc(N2CCC3(CCNCC3)CC2)nc1`, the Potency is > 20 µM (inactive).

As to `c1ccc(N2CCCC3(CCNCC3)C2)nc1`, the Potency is > 20 µM (inactive).

As to `CC(C)NC(=O)N1CCC2(CCNCC2)CC1`, the Potency is > 20 µM (inactive).

Regarding `O=C(Nc1cccc(F)c1)N1CC2(CCN(C(=O)Oc3ccccc3)CC2)C1`, the Potency is > 20 µM (inactive).

For `Clc1ccccc1-c1cncnc1NCCc1cnc[nH]1`, the Potency was > 20 µM (inactive).

On to `N#Cc1ccc(CN2CC3(CCNCC3)C2)cc1`, for which the Potency is > 20 µM (inactive).

Regarding `COc1ccc(NC(=O)N2CC3(CCN(C(=O)Oc4ccccc4)CC3)C2)cc1`, the Potency was > 20 µM (inactive).

In the case of `O=C(Nc1ccccc1)N1CCCC2(CCN(C(=O)Oc3ccccc3)CC2)C1`, the Potency was > 20 µM (inactive).

In the case of `c1ccc(N2CC3(CCNCC3)C2)nc1`, the Potency is > 20 µM (inactive).

`O=C(Nc1cccc(F)c1)N1CC2(CCNCC2)C1`: the Potency was > 20 µM (inactive).

For `c1csc(CN2CC3(CCNCC3)C2)n1`, the Potency was > 20 µM (inactive).

Consider `O=C(c1ccncc1)N1CCC[C@@]2(CCN(Cc3nccs3)C2)C1`, for which the Potency was > 20 µM (inactive).

Turning to `O=C(c1ccco1)N1CCC2(CC1)CN(Cc1ccncc1)C2`, the Potency is > 20 µM (inactive).

As for `CN1CCN(c2ncc3ncc(=O)n(C)c3n2)CC1`, the Potency is > 20 µM (inactive).

Regarding `c1ccc(CN2CCC3(CCNCC3)CC2)cc1`, the Potency is > 20 µM (inactive).

(Values after PubChem BioAssay (NCATS).)
